# Data reported in ChEMBL document CHEMBL1961873, “Compounds: GSK PKIS; Assays: Nanosyn kinase panel” (2012).
# Assays:
# [1] = biological target: T1, Inhibitor of nuclear factor kappa-B kinase subunit epsilon (Homo sapiens) (UniProt Q14164); conditions: at 1 µM;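 further: reported values are averaged percent inhibition figures against human IKKε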
# T1 sequence (whole entry): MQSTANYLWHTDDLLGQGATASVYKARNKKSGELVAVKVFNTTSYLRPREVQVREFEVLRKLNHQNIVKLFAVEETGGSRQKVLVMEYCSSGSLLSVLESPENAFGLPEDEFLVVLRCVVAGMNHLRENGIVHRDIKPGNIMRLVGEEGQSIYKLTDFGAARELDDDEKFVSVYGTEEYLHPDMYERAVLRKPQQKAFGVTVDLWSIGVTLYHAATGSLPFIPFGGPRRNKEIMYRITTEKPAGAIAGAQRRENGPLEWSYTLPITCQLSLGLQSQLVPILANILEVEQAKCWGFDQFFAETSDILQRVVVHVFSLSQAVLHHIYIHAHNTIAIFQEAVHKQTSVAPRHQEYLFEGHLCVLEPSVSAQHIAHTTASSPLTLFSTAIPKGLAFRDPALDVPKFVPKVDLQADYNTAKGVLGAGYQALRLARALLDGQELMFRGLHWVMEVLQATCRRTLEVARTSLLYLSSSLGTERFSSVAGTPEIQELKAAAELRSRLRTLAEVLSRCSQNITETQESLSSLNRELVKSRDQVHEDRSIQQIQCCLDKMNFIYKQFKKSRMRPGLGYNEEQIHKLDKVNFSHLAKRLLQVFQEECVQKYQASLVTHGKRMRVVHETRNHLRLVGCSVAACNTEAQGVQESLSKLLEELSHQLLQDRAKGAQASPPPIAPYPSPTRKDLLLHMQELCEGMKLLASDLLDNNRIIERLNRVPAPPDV
# [2] = biological target: T2, Serine/threonine-protein kinase Nek1 (Homo sapiens) (UniProt Q96PY6); conditions: at 0.1 µM
# T2 sequence (whole entry): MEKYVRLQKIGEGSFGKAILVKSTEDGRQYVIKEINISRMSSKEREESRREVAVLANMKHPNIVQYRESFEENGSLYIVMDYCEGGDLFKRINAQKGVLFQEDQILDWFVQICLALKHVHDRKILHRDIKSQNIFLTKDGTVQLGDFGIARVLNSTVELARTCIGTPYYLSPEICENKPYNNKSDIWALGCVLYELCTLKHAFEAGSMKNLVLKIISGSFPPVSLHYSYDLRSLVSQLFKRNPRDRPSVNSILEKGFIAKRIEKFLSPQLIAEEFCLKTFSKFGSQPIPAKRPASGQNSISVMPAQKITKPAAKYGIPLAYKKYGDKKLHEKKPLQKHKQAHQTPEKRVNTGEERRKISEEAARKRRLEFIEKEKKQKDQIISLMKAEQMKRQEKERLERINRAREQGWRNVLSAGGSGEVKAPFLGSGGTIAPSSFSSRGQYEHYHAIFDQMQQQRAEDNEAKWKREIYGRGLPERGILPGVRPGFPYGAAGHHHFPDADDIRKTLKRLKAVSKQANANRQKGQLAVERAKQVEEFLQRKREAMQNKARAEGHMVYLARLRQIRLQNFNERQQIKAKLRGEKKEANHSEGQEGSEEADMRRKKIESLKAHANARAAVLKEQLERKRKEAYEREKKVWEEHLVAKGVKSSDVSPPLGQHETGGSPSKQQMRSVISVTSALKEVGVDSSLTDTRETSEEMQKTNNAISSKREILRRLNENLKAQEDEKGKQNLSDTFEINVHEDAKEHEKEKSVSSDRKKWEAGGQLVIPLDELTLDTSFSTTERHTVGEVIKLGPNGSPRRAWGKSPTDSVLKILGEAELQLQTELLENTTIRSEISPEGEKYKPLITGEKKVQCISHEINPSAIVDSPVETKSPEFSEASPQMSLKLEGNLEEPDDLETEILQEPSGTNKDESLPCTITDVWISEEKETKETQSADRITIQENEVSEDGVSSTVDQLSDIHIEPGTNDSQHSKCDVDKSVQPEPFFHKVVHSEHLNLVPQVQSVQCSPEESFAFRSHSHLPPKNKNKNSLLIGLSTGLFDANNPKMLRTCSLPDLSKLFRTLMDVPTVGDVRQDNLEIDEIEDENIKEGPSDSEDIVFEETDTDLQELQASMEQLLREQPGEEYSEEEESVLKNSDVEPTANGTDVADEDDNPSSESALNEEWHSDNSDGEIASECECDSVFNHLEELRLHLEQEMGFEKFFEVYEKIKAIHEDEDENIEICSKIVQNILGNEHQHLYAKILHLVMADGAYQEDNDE
# [3] = biological target: T2, Serine/threonine-protein kinase Nek1 (Homo sapiens); conditions: at 1 µM
# [4] = biological target: T3, Serine/threonine-protein kinase Nek2 (Homo sapiens) (UniProt P51955); conditions: at 0.1 µM
# T3 sequence (whole entry): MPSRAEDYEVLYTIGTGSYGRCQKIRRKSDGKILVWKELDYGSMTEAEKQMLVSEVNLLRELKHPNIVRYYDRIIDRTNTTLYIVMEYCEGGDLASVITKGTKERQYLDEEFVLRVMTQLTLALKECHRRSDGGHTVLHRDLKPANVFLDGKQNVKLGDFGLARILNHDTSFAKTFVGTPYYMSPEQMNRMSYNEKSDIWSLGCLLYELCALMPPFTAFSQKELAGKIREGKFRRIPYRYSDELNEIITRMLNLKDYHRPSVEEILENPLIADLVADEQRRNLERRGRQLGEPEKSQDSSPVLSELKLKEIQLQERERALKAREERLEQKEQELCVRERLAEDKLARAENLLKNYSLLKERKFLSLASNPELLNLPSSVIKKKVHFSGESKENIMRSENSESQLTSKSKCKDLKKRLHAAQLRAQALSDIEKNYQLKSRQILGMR
# [5] = biological target: T3, Serine/threonine-protein kinase Nek2 (Homo sapiens); conditions: at 1 µM
# [6] = biological target: Serine/threonine-protein kinase Nek6 (Homo sapiens) (UniProt Q9HC98); conditions: at 0.1 µM
# Serine/threonine-protein kinase Nek6 (Homo sapiens), sequence (Q9HC98 whole entry): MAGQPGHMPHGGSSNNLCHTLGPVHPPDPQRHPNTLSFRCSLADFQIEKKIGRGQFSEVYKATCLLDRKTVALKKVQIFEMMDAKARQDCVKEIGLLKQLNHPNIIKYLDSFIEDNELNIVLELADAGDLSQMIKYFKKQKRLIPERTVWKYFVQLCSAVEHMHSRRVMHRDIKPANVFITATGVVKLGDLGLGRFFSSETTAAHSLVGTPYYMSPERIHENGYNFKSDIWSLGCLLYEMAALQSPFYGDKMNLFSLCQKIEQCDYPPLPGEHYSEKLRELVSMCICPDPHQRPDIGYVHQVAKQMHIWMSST
# [7] = biological target: Serine/threonine-protein kinase Nek6 (Homo sapiens) (UniProt Q9HC98); conditions: at 1 µM
# [8] = biological target: Serine/threonine-protein kinase Nek7 (Homo sapiens) (UniProt Q8TDX7); conditions: at 0.1 µM
# Serine/threonine-protein kinase Nek7 (Homo sapiens), sequence (Q8TDX7 whole entry, looked up): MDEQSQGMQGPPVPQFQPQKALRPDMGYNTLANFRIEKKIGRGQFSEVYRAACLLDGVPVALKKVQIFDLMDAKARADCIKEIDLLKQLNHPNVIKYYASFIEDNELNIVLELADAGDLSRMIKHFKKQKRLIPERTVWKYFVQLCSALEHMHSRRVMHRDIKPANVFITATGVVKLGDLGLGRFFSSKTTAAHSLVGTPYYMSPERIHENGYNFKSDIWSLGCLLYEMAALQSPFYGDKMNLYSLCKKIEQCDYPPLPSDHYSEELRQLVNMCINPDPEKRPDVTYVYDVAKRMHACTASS
# [9] = biological target: Serine/threonine-protein kinase Nek7 (Homo sapiens) (UniProt Q8TDX7); conditions: at 1 µM
# [10] = biological target: T4, Serine/threonine-protein kinase Nek9 (Homo sapiens) (UniProt Q8TD19); conditions: at 0.1 µM
# T4 sequence (whole entry): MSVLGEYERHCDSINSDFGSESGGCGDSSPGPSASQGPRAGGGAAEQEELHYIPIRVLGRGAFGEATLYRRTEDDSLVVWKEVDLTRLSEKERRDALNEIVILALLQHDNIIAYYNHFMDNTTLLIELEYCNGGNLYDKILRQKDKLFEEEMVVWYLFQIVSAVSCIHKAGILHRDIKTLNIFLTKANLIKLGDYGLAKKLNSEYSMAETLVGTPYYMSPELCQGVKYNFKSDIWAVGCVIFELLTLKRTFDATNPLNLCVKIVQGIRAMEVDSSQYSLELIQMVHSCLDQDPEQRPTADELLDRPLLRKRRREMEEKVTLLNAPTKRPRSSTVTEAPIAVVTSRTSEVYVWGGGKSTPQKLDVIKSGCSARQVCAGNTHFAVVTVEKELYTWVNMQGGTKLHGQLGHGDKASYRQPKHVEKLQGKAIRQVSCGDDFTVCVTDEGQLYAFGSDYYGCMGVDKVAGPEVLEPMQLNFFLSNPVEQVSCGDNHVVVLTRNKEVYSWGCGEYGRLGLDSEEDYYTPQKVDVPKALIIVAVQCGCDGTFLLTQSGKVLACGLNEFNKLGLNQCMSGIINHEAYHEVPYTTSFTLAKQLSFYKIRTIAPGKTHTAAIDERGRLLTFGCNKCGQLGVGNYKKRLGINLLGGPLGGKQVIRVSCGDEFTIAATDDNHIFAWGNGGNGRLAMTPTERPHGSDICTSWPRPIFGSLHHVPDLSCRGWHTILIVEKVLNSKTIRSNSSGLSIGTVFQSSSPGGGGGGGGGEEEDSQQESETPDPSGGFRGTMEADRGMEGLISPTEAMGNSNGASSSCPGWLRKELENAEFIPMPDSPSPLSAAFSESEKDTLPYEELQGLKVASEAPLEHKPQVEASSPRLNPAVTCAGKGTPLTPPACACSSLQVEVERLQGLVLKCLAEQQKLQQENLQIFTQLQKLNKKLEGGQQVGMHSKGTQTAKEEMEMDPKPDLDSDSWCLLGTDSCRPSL
# [11] = biological target: T4, Serine/threonine-protein kinase Nek9 (Homo sapiens); conditions: at 1 µM
# [12] = biological target: Serine/threonine-protein kinase PLK1 (Homo sapiens) (UniProt P53350); conditions: at 0.1 µM
# Serine/threonine-protein kinase PLK1 (Homo sapiens), sequence (P53350 whole entry): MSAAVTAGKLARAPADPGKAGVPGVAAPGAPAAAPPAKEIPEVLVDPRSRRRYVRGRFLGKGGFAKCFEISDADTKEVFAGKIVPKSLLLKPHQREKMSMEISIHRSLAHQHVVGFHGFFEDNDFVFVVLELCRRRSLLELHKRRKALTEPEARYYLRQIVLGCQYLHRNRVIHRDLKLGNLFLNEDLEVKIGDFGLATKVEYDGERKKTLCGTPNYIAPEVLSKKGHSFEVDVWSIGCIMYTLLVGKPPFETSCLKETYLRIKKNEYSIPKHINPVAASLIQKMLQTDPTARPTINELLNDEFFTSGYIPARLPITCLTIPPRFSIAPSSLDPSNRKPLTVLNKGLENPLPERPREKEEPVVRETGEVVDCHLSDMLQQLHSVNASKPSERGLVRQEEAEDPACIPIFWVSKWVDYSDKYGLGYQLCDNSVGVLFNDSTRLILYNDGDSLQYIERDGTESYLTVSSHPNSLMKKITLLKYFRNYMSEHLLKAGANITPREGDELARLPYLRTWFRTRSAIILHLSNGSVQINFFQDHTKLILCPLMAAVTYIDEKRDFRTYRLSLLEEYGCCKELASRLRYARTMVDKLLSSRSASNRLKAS
# [13] = biological target: Serine/threonine-protein kinase PLK1 (Homo sapiens) (UniProt P53350); conditions: at 1 µM
# [14] = biological target: T5, Dual specificity protein kinase TTK (Homo sapiens) (UniProt P33981); conditions: at 0.1 µM
# T5 sequence (whole entry): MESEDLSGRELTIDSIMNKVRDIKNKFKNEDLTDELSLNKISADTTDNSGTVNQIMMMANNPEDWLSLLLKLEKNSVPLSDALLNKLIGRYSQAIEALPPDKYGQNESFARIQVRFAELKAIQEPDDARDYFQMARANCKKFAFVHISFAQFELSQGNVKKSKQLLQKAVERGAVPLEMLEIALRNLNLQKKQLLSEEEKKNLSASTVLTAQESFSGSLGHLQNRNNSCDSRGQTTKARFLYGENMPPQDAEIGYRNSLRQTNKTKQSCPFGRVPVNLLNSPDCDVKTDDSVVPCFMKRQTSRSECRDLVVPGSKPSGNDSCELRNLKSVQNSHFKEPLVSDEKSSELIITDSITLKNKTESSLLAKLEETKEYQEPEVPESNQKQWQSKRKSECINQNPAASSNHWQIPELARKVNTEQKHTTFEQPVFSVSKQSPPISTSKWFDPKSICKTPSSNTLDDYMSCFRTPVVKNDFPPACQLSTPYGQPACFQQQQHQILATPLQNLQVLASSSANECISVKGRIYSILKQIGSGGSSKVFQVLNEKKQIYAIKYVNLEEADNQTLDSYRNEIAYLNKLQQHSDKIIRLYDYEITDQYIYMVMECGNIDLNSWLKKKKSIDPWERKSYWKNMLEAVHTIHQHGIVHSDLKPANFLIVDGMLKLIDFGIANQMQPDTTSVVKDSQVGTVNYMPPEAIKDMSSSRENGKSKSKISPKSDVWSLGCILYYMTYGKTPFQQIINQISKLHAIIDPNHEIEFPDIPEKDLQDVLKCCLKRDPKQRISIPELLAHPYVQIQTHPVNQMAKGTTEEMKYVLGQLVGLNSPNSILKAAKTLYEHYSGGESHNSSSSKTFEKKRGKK
# [15] = tested on: T6, Receptor-type tyrosine-protein kinase FLT3 (Homo sapiens), P36888 [D835Y]; conditions: at 1 µM
# T6 sequence (whole entry): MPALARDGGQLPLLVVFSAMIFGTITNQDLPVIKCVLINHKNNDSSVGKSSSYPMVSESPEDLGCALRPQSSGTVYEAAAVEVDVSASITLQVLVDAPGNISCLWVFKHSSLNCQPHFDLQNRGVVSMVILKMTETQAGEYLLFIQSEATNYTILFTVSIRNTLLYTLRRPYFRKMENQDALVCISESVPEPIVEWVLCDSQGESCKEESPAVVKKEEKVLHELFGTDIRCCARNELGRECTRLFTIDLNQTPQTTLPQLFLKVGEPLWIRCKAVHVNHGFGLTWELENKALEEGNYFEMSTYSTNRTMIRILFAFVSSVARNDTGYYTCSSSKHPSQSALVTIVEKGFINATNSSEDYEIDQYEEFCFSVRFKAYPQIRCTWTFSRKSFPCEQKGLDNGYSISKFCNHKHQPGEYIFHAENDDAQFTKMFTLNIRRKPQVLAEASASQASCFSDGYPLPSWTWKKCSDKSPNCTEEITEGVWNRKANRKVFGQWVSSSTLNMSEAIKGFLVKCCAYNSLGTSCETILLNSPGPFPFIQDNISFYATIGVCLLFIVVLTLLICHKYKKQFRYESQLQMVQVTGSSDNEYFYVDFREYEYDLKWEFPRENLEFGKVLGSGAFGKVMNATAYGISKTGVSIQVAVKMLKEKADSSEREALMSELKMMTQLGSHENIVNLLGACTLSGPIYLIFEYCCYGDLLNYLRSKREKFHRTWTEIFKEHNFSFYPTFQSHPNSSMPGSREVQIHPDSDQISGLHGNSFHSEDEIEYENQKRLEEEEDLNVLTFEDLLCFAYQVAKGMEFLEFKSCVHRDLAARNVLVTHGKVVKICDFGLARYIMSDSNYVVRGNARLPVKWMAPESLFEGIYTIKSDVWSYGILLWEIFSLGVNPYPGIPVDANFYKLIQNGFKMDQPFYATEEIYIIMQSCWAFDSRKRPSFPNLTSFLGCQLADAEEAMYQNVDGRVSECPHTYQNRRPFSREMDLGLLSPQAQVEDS
# [16] = biological target: Vascular endothelial growth factor receptor 3 (Homo sapiens) (UniProt P35916); conditions: at 0.1 µM
# Vascular endothelial growth factor receptor 3 (Homo sapiens), sequence (P35916 whole entry): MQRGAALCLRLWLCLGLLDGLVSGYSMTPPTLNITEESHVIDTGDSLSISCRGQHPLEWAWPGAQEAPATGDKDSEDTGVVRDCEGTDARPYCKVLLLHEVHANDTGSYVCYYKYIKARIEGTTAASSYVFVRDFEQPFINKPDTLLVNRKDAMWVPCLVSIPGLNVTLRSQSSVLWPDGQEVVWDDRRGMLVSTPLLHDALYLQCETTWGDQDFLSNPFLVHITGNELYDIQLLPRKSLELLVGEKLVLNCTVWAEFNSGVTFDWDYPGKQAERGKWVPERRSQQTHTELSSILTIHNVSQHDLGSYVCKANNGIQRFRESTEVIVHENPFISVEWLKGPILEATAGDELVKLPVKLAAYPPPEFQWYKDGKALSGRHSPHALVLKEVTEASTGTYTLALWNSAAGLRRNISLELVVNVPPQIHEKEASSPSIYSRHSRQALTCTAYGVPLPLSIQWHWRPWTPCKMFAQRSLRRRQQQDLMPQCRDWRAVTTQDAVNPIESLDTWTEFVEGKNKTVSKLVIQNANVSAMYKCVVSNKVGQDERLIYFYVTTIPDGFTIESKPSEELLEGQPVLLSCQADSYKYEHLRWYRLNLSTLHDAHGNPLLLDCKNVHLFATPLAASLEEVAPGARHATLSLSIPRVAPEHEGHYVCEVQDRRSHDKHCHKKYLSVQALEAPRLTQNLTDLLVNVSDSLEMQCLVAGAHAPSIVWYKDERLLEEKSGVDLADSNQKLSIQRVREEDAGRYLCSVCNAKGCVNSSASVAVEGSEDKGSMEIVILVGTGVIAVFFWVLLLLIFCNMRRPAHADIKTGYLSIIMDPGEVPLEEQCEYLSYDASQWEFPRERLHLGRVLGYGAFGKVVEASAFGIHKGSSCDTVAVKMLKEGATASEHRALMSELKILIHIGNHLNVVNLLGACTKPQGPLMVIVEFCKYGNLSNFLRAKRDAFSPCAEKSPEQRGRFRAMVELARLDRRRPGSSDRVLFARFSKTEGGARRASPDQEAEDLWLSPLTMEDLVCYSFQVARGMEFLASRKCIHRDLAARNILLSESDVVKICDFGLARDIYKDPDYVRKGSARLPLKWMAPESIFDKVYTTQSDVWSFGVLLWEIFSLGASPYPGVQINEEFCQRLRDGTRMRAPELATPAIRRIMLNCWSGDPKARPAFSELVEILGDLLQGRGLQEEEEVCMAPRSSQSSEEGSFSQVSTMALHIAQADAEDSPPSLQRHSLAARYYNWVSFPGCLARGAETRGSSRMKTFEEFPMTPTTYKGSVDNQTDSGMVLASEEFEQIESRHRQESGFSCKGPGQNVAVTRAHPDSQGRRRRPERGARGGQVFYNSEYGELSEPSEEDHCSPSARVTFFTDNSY
# [17] = biological target: Vascular endothelial growth factor receptor 3 (Homo sapiens) (UniProt P35916); conditions: at 1 µM
# [18] = biological target: Macrophage colony-stimulating factor 1 receptor (Homo sapiens) (UniProt P07333); conditions: at 0.1 µM
# Macrophage colony-stimulating factor 1 receptor (Homo sapiens), sequence (P07333 whole entry): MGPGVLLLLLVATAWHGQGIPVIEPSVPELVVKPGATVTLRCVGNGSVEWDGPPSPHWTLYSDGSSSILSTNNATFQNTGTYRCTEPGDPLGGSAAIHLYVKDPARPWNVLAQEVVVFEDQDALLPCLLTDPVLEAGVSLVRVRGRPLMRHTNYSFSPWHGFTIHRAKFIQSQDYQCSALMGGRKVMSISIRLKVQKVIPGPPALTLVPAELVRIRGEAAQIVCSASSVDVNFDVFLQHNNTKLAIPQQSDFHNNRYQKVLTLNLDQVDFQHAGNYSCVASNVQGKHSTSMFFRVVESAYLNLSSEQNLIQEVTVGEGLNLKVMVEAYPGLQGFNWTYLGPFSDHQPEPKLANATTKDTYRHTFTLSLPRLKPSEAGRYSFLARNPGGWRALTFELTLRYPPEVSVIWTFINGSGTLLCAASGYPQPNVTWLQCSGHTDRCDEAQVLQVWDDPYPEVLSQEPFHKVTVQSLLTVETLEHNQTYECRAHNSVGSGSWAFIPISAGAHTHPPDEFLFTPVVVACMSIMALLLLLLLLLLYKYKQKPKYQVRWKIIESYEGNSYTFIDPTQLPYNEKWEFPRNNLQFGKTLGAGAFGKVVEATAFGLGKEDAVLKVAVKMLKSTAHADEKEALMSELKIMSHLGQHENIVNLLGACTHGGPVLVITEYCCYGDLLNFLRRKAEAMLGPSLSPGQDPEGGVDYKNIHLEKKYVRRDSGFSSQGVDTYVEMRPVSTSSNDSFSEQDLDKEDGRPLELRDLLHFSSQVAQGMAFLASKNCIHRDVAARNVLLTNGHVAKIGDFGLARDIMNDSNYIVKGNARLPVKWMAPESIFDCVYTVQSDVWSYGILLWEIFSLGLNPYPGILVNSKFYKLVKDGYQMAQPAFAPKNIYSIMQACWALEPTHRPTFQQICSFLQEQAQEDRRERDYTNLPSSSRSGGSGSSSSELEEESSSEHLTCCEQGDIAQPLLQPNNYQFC
# [19] = biological target: Macrophage colony-stimulating factor 1 receptor (Homo sapiens) (UniProt P07333); conditions: at 1 µM
# [20] = biological target: Tyrosine-protein kinase Fyn (Homo sapiens) (UniProt P06241); conditions: at 0.1 µM
# Tyrosine-protein kinase Fyn (Homo sapiens), sequence (P06241 2-537 limits assumed): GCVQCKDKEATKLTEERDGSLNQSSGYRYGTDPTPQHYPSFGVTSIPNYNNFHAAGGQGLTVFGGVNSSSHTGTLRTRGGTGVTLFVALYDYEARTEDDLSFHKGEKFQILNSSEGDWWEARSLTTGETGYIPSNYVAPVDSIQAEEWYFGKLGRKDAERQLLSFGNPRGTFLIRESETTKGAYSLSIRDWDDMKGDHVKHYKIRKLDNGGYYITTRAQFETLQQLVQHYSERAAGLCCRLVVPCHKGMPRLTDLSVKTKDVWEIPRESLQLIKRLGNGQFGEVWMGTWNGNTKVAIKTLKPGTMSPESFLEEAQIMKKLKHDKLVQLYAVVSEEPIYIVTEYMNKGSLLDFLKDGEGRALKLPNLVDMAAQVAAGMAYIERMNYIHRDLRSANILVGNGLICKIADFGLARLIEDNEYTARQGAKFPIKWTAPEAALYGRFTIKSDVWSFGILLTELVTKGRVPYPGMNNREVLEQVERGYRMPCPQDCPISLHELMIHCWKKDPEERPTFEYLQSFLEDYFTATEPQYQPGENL
smiles,measurement,setting,value
CN1CCC(n2cnc(-c3ccc(F)cc3)c2-c2ccnc(Nc3ccccc3)n2)CC1,inhibition,[1],6.75%
same,inhibition,[2],1.95%
same,inhibition,[3],2.29%
same,inhibition,[4],2.54%
same,inhibition,[5],3.52%
same,inhibition,[6],4.42%
same,inhibition,[7],3.58%
same,inhibition,[8],2.94%
same,inhibition,[9],2.65%
same,inhibition,[10],5.58%
same,inhibition,[11],10.1%
same,inhibition,[12],6.81%
same,inhibition,[13],2.65%
same,inhibition,[14],9.56%
same,inhibition,[15],2.38%
same,inhibition,[16],0.02%
same,inhibition,[17],1.32%
same,inhibition,[18],-1.19%
same,inhibition,[19],4.11%
same,inhibition,[20],0.05%
